AHR act = human AHR activation | P35869 | AHR-responsive luciferase reporter cells, luminescence | activation, % at 5 µM | 320,000 compounds, 2.5% hits | AID 2796; in the data active = activation above about 47%;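 note: 0% = vehicle wells and 100% = reference agonist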
hgDAF12 agonist = activates the H. glycines DAF-12 receptor ligand-binding domain. HEK293 GAL4-hgDAF12 UAS-luciferase reporter, agonist luminescence; normalized to butyrate control. activation, % at 6.8 µM. 370,000 compounds, 1.8% hits. AID 687014;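 active = activation above a cutoff set at the mean of all screened compounds plus 3 SD, cut at about 10% in these data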;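 note: 0% = DMSO wells and 100% = sodium butyrate wells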
hcDAF12 agonist = H. contortus DAF-12 activation, primary screen | HEK293 hcDAF-12 lit1-tk-luc reporter, luminescence; 0% DMSO, 100% Δ7-dafachronic acid | activation, % at 6.8 µM | 370,000 compounds, 1.4% hits;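 active = activation above the mean of all tested compounds plus 3 SD, cut at about 5.5% in these data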;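 note: 100% = response to 3 µM Δ7-dafachronic acid high control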
DAX1 inh-1 = inhibits human nuclear receptor DAX1 | P51843 | HEK293 Gal4-DAX1 luciferase reporter, luminescence | inhibition, % at 6.75 µM | 340,000 compounds, 0.99% hits | AID 504766;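 active = inhibition above the mean over all tested compounds plus 3 SD, cut at about 4.2% in these data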;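 note: 0% = DAX1-transfected cells with DMSO and 100% = empty-vector control cells with DMSO; inhibition shows as a rise in luminescence from relieved DAX1 repression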
Target sequence (P51843 207-470 limits assumed): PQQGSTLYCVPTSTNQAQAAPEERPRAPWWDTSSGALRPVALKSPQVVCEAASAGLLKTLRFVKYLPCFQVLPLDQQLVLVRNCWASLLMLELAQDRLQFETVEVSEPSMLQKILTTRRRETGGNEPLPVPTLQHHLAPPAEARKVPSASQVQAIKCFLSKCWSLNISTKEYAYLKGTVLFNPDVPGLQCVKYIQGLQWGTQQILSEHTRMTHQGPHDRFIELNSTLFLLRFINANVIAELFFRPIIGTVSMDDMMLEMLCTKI
ssDAF12 agonist = activates DAF-12 receptor from parasite S. stercoralis; AID 652126; HEK293 ssDAF-12/GRIP1 lit1-tk-luc reporter, luminescence; % of 3 µM dafachronic acid response; 370,000 compounds, 1% hits; activation, % at 6.8 µM;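 active = activation above the mean over all tested compounds plus 3 SD, cut at about 0.9% in these data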;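 note: 0% = DMSO-only wells and 100% = 3 µM delta7-dafachronic acid wells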
DAX1 inh-2 = inhibitors of DAX1 repression of SF-1 activated StAR promoter. inhibition, % at 6.8 µM. 370,000 compounds, 1.1% hits. HEK293T StAR-luciferase reporter, SF-1/DAX-1 repression relief;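 active = inhibition above the mean over all tested compounds plus 3 SD, cut at about 3.6% in these data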;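 note: 0% = DAX-1 cells with DMSO and 100% = cells lacking DAX-1 with DMSO; higher inhibition means more luminescence from relief of DAX-1 repression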
Numbers without * were called inactive; · = no result given. Hits are enriched below; roughly 5.7% of the tested compounds scored in any of these assays.

SMILES | AHR act | hgDAF12 agonist | hcDAF12 agonist | DAX1 inh-1 | ssDAF12 agonist | DAX1 inh-2
O=C(CNc1ccc2c(c1)OCO2)N/N=C\c1ccccc1Cl | 81* | 1 | -2 | 0 | -1 | 0
CCOC(=O)C1(Cc2ccccc2)CCN(Cc2ccccc2[N+](=O)[O-])CC1 | · | -1 | 0 | · | -2 | -1
C=CCn1cccc(C(=O)Nc2ccc(Cl)cc2)c1=O | 51* | 3 | -1 | -2 | -1 | -1
CC(=O)N1C[C@H]2CON(C)[C@H]2C[C@H]1c1ccccc1Br | · | -1 | -2 | 0 | 1.1* | -1
COc1ccc(N2C(=O)N3[C@H](c4ccc(Cl)cc4)[C@@H]4C(=O)N(C5CCCCC5)C(=O)[C@@H]4[C@]3(Cc3ccc(Cl)cc3)C2=O)cc1 | 0 | 1 | -1 | 2 | -1 | 0
O=C(NCC1CC1)C1Cc2c(-c3ccc4c(c3)OCO4)ccnc2O1 (configuration not stated) | · | -1 | 1 | · | -1 | 0
Cc1ccc(-c2nc(C3CCCN(S(=O)(=O)c4ccc(C)c(C)c4)C3)no2)cc1 (configuration not stated) | · | 7 | 1 | · | 1.0* | 3
CC(=O)N(/N=C1\Sc2ccccc2C1=O)c1ccc(C)cc1C | 38 | -11 | -4 | 1 | -3 | -4
CCN1C(=O)c2cccc3c(S(=O)(=O)Nc4ccccn4)ccc1c23 | 6 | -1 | 3 | 6.7* | 0 | 1
Cc1c(/C=C2\NC(=O)NC2=O)c2ccccc2n1C | 75* | 1 | 3 | 1 | 0 | 0
COc1ccc2cc(CCNC(=O)c3cc4ccccc4o3)c(=O)[nH]c2c1 | 13 | -3 | -1 | -1 | -1 | -3
Cc1ccc2nc(N(CCN(C)C)C(=O)/C=C/c3cccs3)sc2c1 | 48* | 1 | 0 | -2 | -1 | 0
CCOc1ncccc1C(=O)Nc1nnc(C(CC)CC)s1 | 2 | 0 | -3 | 2 | -2 | -1
O=C1CC(C(=O)Nc2ccc(Cl)cc2)n2ncnc2N1 (configuration not stated) | 0 | -2 | -1 | 0 | -1 | 0
Clc1ccccc1CSc1ncn(-c2ccccc2)n1 | 68* | 11* | 5 | 4 | 0 | 2
CCn1c(C)cc(/C=C2/SC(=S)N(CC(=O)O)C2=O)c1C | -1 | 3 | -1 | -1 | -1 | 1
COc1ccc(Cl)cc1NC(=O)c1noc(C)c1[N+](=O)[O-] | 55* | · | · | 0 | · | ·
Cc1cc(C)n(-c2nnc3c4ccccc4n(C)c3n2)n1 | 4 | 11* | 2 | 1 | -1 | 2
CCC(c1nnc(SCCNCCO)n1CCN1CCOCC1)N(C)C (configuration not stated) | -1 | 0 | 0 | · | -1 | 1
Cc1nc2c(c(C)c1C#N)C(=O)c1ccccc1-2 | 72* | 0 | 3 | 0 | 0 | 0
Cc1nn2c3c(cnc2c1-c1ccccc1)C(=O)CCC3 | 6 | -1 | 0 | 0 | -1 | 1
COc1cccc(N/C=C/C(=O)c2ccc(Br)cc2)c1 | 2 | 11* | 4 | 2 | 0 | 4.4*
Cc1cc(NC(=O)COC(=O)C2COc3ccccc3O2)no1 (configuration not stated) | 2 | 0 | -1 | -1 | -2 | -1
CCN(CC)CCN1C(=O)Cn2c(C)c(C)c3cccc1c32 | 2 | -3 | -3 | 0 | -1 | -1
O=C(Nc1ccccc1)C1CCCN(C(=O)c2ccc(Cl)cc2)C1 (configuration not stated) | -2 | -2 | -2 | -2 | -1 | -1
O=C(CSc1ccc2ccccc2c1)Nc1nc2ccccc2[nH]1 | 10 | 0 | 4 | 1 | 0 | 0
CNC(=S)N/N=C(\C)c1ccc(-n2ccnc2)cc1 | 6 | -1 | -2 | 3 | -2 | 0
O=[N+]([O-])c1ccc2c3n([n+]([O-])c2c1)CCN=C3c1ccc(Cl)cc1 | 48* | 1 | 1 | 1 | -1 | 0
Cc1nn(Cc2c(F)c(F)c(F)c(F)c2F)c(C)c1NC(=O)c1ccc(COc2cc(Cl)ccc2Cl)cc1 | 18 | 10 | 0 | 0 | 3.4* | 1
Cc1cc2nc(CSc3ccc(Cl)cc3)cc(=O)n2[nH]1 | 0 | -3 | -2 | 11* | -1 | -1
